4-MU autofl: qHTS Assay for Spectroscopic Profiling in 4-MU Spectral Region; compound autofluorescence, 340/450 nm, 4-MU equivalents; active compounds read high; actives 11% (n = 59,000); max dye-equivalent concentration, M; AID 589, 2007; in the data active = max dye-equivalent concentration above about 10 nM; inconclusive = mostly about 1.1 nM to 9.6 nM
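Intrinsic fluorescence at 340/450 nm (ex/em) was read after 15 min at room temperature in pH 8.0, 100 mM Tris. Each compound concentration expressed as 4-MU-equivalent concentration from a six-point 4-MU standard series on each plate.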
HADH2 inhib: qHTS Assay for Inhibitors of HADH2 (Hydroxyacyl-Coenzyme A Dehydrogenase, Type II) | actives 3.4% (n = 73,000) | 3-hydroxyacyl-CoA dehydrogenase type-2 (Homo sapiens), Q99714 | Potency, µM (highest dose often 57.1 µM), hits mostly inhibitors | recombinant HADH2, NADH fluorescence, beta-hydroxybutyryl-CoA; also: nearly all actives have a fitted effect of over 60% in size
Target sequence (Q99714 whole entry, looked up, one chain of several): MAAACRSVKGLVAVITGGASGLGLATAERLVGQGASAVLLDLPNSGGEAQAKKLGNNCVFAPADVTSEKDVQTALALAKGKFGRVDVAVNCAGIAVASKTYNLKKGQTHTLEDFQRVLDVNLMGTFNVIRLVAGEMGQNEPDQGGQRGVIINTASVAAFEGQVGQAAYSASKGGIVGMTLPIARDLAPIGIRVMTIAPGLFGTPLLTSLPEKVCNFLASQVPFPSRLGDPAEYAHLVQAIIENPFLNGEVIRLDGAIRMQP
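20 nM HADH2 + cpd, 15 min RT; add 1 mM NAD+/90 uM beta-hydroxybutyryl-CoA; kinetic fluorescence 360/450 nm, 4 min. Tris-HCl pH 9.0, 0.01% Tween-20.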
HSD17B inh: qHTS Assay for Inhibitors of HSD17B4, hydroxysteroid (17-beta) dehydrogenase 4. Potency, µM (doses to about 57.1 µM), hits mostly inhibitors. recombinant HSD17B10, NADH fluorescence kinetic. actives 7.6% (n = 75,000). 3-hydroxyacyl-CoA dehydrogenase type-2 (Homo sapiens), Q99714;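 also: the protocol describes HADH2 (HSD17B10) and not the HSD17B4 of the title; nearly all actives have a fitted effect of over 70% in size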
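Activity followed as NADH fluorescence increase (ex 360, em 450 nm) every 30 seconds for 4 min, using final 90 uM beta-hydroxybutyryl CoA and 1 mM NAD+. Recombinant His-tagged enzyme, 20 nM, pH 9.0 Tris buffer, 15 min compound preincubation.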
GBA activity: Glucocerebrosidase; purified enzyme, resorufin glucoside fluorescence (screen aimed at inhibitors), 20 min; Potency, µM; actives 1.1% (n = 48,000); in the data active = potency below about 15 µM; inconclusive = mostly about 16 µM to 33 µM;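 also: the screen sought inhibitors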
Target sequence (P04062 whole entry, looked up): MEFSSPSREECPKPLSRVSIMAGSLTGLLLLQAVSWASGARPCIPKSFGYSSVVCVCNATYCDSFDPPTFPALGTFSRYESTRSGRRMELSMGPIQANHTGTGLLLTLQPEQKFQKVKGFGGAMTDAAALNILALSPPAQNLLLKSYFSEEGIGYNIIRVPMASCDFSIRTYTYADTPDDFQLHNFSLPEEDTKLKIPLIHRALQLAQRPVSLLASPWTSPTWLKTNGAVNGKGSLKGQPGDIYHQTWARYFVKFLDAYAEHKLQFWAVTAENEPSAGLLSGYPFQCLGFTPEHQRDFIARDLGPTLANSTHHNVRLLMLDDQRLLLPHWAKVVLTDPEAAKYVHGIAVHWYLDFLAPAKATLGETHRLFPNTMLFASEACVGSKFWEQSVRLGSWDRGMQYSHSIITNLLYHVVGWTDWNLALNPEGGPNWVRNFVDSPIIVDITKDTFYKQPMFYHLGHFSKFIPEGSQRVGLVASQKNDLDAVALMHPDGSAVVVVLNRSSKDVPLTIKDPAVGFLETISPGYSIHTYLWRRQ
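Normal human glucocerebrosidase (0.2 nM final) was assayed with resorufin β-D-glucopyranoside (30 uM final) in 50mM citric acid/KH2PO4, 10mM sodium taurocholate, 0.01% tween-20, pH 5.9. Compounds were titrated; fluorescence (Ex 548, Em 600) read after 20 min at RT.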
A350 autofl: qHTS Assay for Spectroscopic Profiling in A350 Spectral Region; AID 590, 2007; Compound autofluorescence, 340/450 nm, Alexa 350 dye-equivalents; active compounds read high; actives 11% (n = 59,000); max dye-equivalent concentration, M; in the data active = max dye-equivalent concentration above about 10 nM; inconclusive = mostly about 1.1 nM to 9.6 nM
AID923: qHTS Assay for Allosteric/Competitive Inhibitors of Caspase-1: Spectroscopic Profiling in AFC Spectral Region | compound fluorescence, AFC spectral region (405/520 nm) | Potency, µM (titrated, usually from 57.5 µM), hits mostly activators | actives 1.1% (n = 75,000) | AID 923, 2007
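Titrations up to 57 uM read every 20 sec for 3 min (405/520 nm) with 50 nM caspase 1 and 5 uM Ac-WEHD-AFC, pH 7.5 HEPES buffer. Fluorescence-vs-time intercept gave baseline, scaled against on-plate AFC standard.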
Large screens that a line does not name were inactive. Shown are actives, neighbours in structure and some others; about 13% of the full set was active somewhere. Unless noted, calls follow the shape of the dose curve; as a rule, active = well fitted curve in the direction sought with a large enough effect; inconclusive = small, poorly fitted or top-dose-only effect, or another doubt; inactive = no such curve, though single readings can be large; an effect the other way counts as inactive or inconclusive.

C[C@@H](NC(=O)C1(N)CCCC1)C(=O)O	none (no result: GBA activity)
CCOC(=O)c1cnc2ccc(Br)cc2c1NCCO	none (no result: 4-MU autofl, GBA activity, A350 autofl)
COc1ccccc1C(=O)NCCn1cc(SCC(=O)Nc2nnc(C)s2)c2ccccc21	GBA activity 6.24
O=C(Cn1nnc(-c2ccccc2NC(=O)c2ccco2)n1)Nc1ccccc1	HSD17B inh 31.6µM
CC(Sc1nc(N2CCOCC2)c2c(c1C#N)CC(C)(C)OC2)C(=O)Nc1ccccc1 (stereo not given)	HADH2 inhib inconclusive
c1cc2c(cc1-c1cnc3n1CCC3)OCCO2	HSD17B inh 31.6µM
COc1cccc([C@@H]2Oc3ccc(OC)cc3/C(=N/O[C@@H](C)c3cn([C@H]4COC[C@H]4O)nn3)[C@@H]2O)c1	none (no result: 4-MU autofl, GBA activity, A350 autofl)
COc1cc(C2SCCCCCCCCCCSC(c3ccc(O)c(OC)c3)SCCCCCCCCCCS2)ccc1O (stereo not given)	none (no result: GBA activity)
CCOC(=O)c1cc(-c2ccncc2)nc2c1c(C)nn2-c1ccccn1	4-MU autofl 2.37e-08M, A350 autofl 3.2e-08M
CC(C)(C)NC[C@H](O)COc1cccc2c1C[C@@H](O)[C@@H](O)C2	none (no result: GBA activity)
O=C(Nc1ccc2ccccc2c1)N1CCN(c2ncccc2C(F)(F)F)CC1	HSD17B inh 15.8µM
Cn1c(-c2ccc3c(c2)OCO3)cnc1N	none (no result: GBA activity)
COc1ccccc1CNC(=O)CCC(=O)Nc1nnc(C)s1	A350 autofl inconclusive
O=C(Nc1cccc(Cl)c1)N1CCN(c2ncccn2)CC1	none
CCOC(=O)c1ccc(NC(=O)N2CCN(c3ccccn3)CC2)cc1	HSD17B inh 31.6µM
CCOC(=O)c1ccc2ncc(C(=O)OCC)c(NCc3ccco3)c2c1	4-MU autofl 3.94e-08M, HSD17B inh 25.1µM, A350 autofl 3.81e-08M
CC[C@@H]1OC(=O)[C@H](C)[C@H](O[C@@H]2C[C@](C)(OC)[C@H](O)[C@H](C)O2)[C@H](C)[C@H](O[C@@H]2O[C@@H](C)C[C@@H](N(C)C)[C@@H]2O)[C@](C)(O)C[C@H](C)C(=O)[C@H](C)[C@H](O)[C@]1(C)O	none (no result: GBA activity)
CCOC(=O)CSc1nc2ccccc2c(=O)n1C	4-MU autofl 6.93e-06M, A350 autofl 7.82e-06M (no result: HADH2 inhib, HSD17B inh, GBA activity, AID923)
Cc1cc(Cc2cc(C)cc(C(C)(C)C)c2O)c(O)c(Cc2cc(C)cc(C(C)(C)C)c2O)c1	none (no result: GBA activity)
Cc1ccc(C(=O)CSc2nnc(-c3ccco3)n2CC2CCCO2)cc1 (stereo not given)	HSD17B inh inconclusive
CN1C[C@H](c2ccccc2)C(O)([C@]2(c3ccccc3)CN(C)C[C@@H](c3ccccc3)C2=O)[C@H](c2ccccc2)C1 (stereo not given in full)	A350 autofl inconclusive (no result: GBA activity)
CCOc1ccccc1NC(=O)CC1Nc2cc(C)c(C)cc2NC1=O (stereo not given)	HSD17B inh 20µM (no result: 4-MU autofl, GBA activity, A350 autofl)
CC1Cc2cc(/C(O)=C3/C(=O)C(=O)N(Cc4ccco4)C3c3cccs3)ccc2O1 (stereo not given)	HSD17B inh 20µM
C=CCn1c(-c2ccoc2)n[nH]c1=S	HADH2 inhib inconclusive, HSD17B inh 31.6µM
CC1(C)Cc2c(C#N)c(NCCc3ccccc3)nc(-c3ccco3)c2CO1	4-MU autofl 8e-08M, A350 autofl 9.13e-08M (no result: HADH2 inhib, HSD17B inh, GBA activity, AID923)
CN(C)Cc1ccccc1-c1nc(N2CCOCC2)c2ccccc2n1	none (no result: GBA activity)
COc1ccccc1S(=O)(=O)Cc1ccc(C(=O)NC(C)c2ccc3c(c2)OCCO3)o1 (stereo not given)	none
C=CCn1c(-c2ccccc2)n[nH]c1=S	none (no result: HADH2 inhib, HSD17B inh, GBA activity, AID923)
Cc1cc(C(=O)COC(=O)CN(C)S(=O)(=O)c2ccc(Cl)cc2)c(C)n1Cc1cccs1	none
CCOc1ccccc1NC(=O)CC1Nc2ccccc2NC1=O (stereo not given)	4-MU autofl 2.09e-08M, HSD17B inh 31.6µM, A350 autofl 2.67e-08M
Cc1ccc(NC(=O)CC2Nc3ccccc3NC2=O)cc1Cl (stereo not given)	none (no result: 4-MU autofl, GBA activity, A350 autofl)
C=CCn1c(C)nc2c(c1=O)c1nc3ccccc3nc1n2-c1ccc(C)cc1	none (no result: 4-MU autofl, GBA activity, A350 autofl)
Cc1cc2c(nc1C)CCCCN2C[C@H](C)O/N=C1/[C@H]2O[C@@H]2[C@@H](O)[C@H]2[C@H]1CCn1c(=O)n(-c3ccccc3)c(=O)n12	none (no result: 4-MU autofl, GBA activity, A350 autofl)
CCOC(=O)c1ccc(NC(=O)N2CCN(CCc3ccccc3)CC2)cc1	none
O=C(C1CCCN(c2ncccn2)C1)N1CCc2ccccc21 (stereo not given)	HSD17B inh inconclusive
CCOCCCn1cnc2c(c1=O)c1nc3ccccc3nc1n2-c1ccc(C)cc1	4-MU autofl 2.03e-07M, GBA activity inconclusive, A350 autofl 2.89e-07M
Cc1ccc(N2CCN(c3cc(C)nc4nc(C)nn34)CC2)c(C)c1	none (no result: 4-MU autofl, GBA activity, A350 autofl)
O=C1C(Cl)=C(N2CCOCC2)C(=O)N1c1cccc(Cl)c1	HADH2 inhib 3.98µM (no result: 4-MU autofl, GBA activity, A350 autofl)
Cc1nc2cc(NC(=O)N3CCN(c4ccccn4)CC3)ccc2o1	HSD17B inh 31.6µM
CCN(CC)CCNc1nc(-c2ccco2)c2c(c1C#N)CC(C)(C)OC2	4-MU autofl 5.21e-07M, A350 autofl 5.85e-07M (no result: HADH2 inhib, HSD17B inh, GBA activity, AID923)
CCOc1nc(-c2ccccc2)ccc1-c1noc(-c2ccncc2)n1	4-MU autofl inconclusive, HSD17B inh 12.6µM, A350 autofl inconclusive
Cc1cc(C(=O)COc2ccc3ccc(=O)oc3c2)c(C)n1Cc1cccs1	4-MU autofl 2.85e-07M, A350 autofl 3.9e-07M
COc1ccc(NC(=O)Cn2nnc(-c3ccccc3NC(=O)c3cccs3)n2)cc1	4-MU autofl 1.32e-08M, A350 autofl 1.94e-08M
CCn1cc(C(=O)O)c(=O)c2cnc(N3CCN(C(=O)Nc4cccc5ccccc45)CC3)nc21	4-MU autofl inconclusive, HSD17B inh 25µM, A350 autofl inconclusive
Cc1nn(-c2ccccn2)c2nc(-c3cccs3)cc(C(=O)N3CCOCC3)c12	4-MU autofl 1.1e-06M, HADH2 inhib 25.1µM, HSD17B inh 31.6µM, A350 autofl 1.57e-06M
CCOc1nc(-c2ccc(OC)cc2)ccc1-c1noc(-c2ccncc2)n1	4-MU autofl 1.07e-08M, A350 autofl 1.44e-08M
CCOC(=O)N1CCN(C(=O)Nc2ccc3oc(C)nc3c2)CC1	none
Nc1cc(C(=O)O)[nH]c(=O)n1	none (no result: GBA activity)
CCOCCCn1cnc2c(c1=O)c1nc3ccccc3nc1n2-c1ccccc1	4-MU autofl 5.79e-07M, A350 autofl 3.46e-07M (no result: GBA activity)
Cc1ccc(CSc2nc3c(c(=O)[nH]2)C(c2ccncc2)C2=C(CCCC2=O)N3)cc1 (stereo not given)	4-MU autofl 1e-07M, HSD17B inh 25µM, A350 autofl 8.6e-08M
